30 compounds from ChEMBL document CHEMBL4513216, “Probing the Open Global Health Chemical Diversity Library for Multistage-Active Starting Points for Next-Generation Antimalarials” (ACS Infect Dis, 2020) can be followed below.

Hit rate of the full screen: of about 69,000 compounds, about 8,600 (12%) showed an effect of 50% or more. This excerpt belongs to a sample that is enriched for strong results.

In the assay the test system is Plasmodium berghei. Nature of the assay: Screen against P. berghei liver stage (PbLuc), transformed with Luciferase, at 10uM. The class given is functional, HepG2. The settings on record: tested at 10 uM.
On to `Cc1csc2c(=O)n3c(nc12)CCN(C(=O)c1ccccn1)CC3`, for which the INHIBITION is given as 35.2%.
On to `Cc1nccn1-c1cc(CNC(=O)CC2CCCO2)ccn1` (stereo not given), for which the INHIBITION turned out to be 30.6%.
As for `CS(=O)(=O)N1CCC(C(=O)NC(Cc2ccsc2)c2ccccn2)CC1` (stereo not given), the INHIBITION worked out at 40.9%.
Next, `O=C(Cc1cccc(F)c1)N1CCc2ncnc(NC3CCC3)c2CC1`: 53%; `COc1ccc(CNCC2CNc3ccnn3C2)cn1` (stereo not given): 25.1%.
The figure for `CNc1nc(C(=O)NCC2CCOc3ccccc3C2)cs1` (stereo not given) is 53.3%.
Take `Cc1ccsc1CNC(=O)NC(C)c1ccc2c(c1)CCC(=O)N2` (stereo not given): the INHIBITION turned out to be -121%.
For the compound `COCCNC(=O)C1CC(=O)N(c2n[nH]c3cccc(F)c23)C1` (stereo not given), the INHIBITION was determined as -23.7%.
The figure for `CN(Cc1nnn(CC2CCC2)n1)C(=O)c1ccccc1` is -19.1%.
The figure for `O=S(=O)(NCC1CCN(c2cnccn2)CC1)c1ccc(F)c(Cl)c1` is -54.5%; for `Cc1cc(C(O)CCNC(=O)c2ccc(Cl)s2)c(C)o1` (stereo not given) it is -1.04%; for `Cc1cc2n(n1)CC(CNCc1ccc(N3CCOCC3)nc1)CN2` (stereo not given) it is -2.143%.
The figure for `Cc1ncc(CN2CCCC(O)(c3ccc(F)cc3)CC2)n1C` (stereo not given) is 21.255%; for `CCc1[nH]c2c(CNc3nccc(N)n3)cc(C)cc2c1C` it is 37.4%; for `O=C(NCc1cccnc1)C1=NOC2(CCN(C(=O)N3CCCC3)C2)C1` (stereo not given) it is -50.9%.
On to `Cn1cc(CN2C[C@@H](N3CCCC3=O)[C@H]3OCCC[C@H]32)cn1`, for which the INHIBITION is reported as 29%.
As to `CC(C)c1nnc(CN2CCCC(Cn3cncn3)C2)o1` (stereo not given), the INHIBITION was 22.03%.
On to `Cc1nn(C)c(N2CCOCC2)c1CNC(C(N)=O)c1ccccc1` (stereo not given), for which the INHIBITION is on record as -32.4%.
For `Cc1nncn1CCNC(=O)C(C)(C)c1cccc(Cl)c1`, the INHIBITION came out at 24.3%.
Next, `COc1ccsc1C(=O)N1CCCN(Cc2cscn2)CC1`: -51.5%; `CCOCC1CC2(CCN(C(=O)c3cscn3)CC2)CO1` (stereo not given): 9.63%.
For `Cc1ccc(N2CCCC(NCc3cscn3)C2)nn1` (stereo not given), the INHIBITION was 26.8%.
As for `Cc1nnc(SCCC(=O)N(C)Cc2ccc(F)cc2F)[nH]1`, the INHIBITION is on record as 1.96%.
On to `CCC(CC)C(=O)N1CCOC2(COCCN(CC(=O)NC)C2)C1` (stereo not given), for which the INHIBITION was -13%.
`CCN(CC1CCOC1)C(=O)NCc1nnc2n1CCCCC2` (stereo not given): the INHIBITION is given as 34.4%.
Consider `Cc1nn(C)c(C)c1CC(=O)N1CCCC(n2ccnc2C)C1` (stereo not given), for which the INHIBITION is 23.7%.
Next, `Cc1nnc(C2CCN(C(=O)c3ccc4nccnc4c3)CC2)s1`: 51.3%.
The figure for `O=C(c1ccnn1COc1ccc(Cl)cc1)N1CCOCC1` is 50.8%.
The figure for `Cc1nccc(C2CCCN(S(=O)(=O)N3CCOCC3)C2)n1` (stereo not given) is 24.075%; for `O=c1[nH]c2c(c(=O)n1C1CCCCC1)CCC2Nc1ccccc1` (stereo not given) it is -22.9%.
